# Data from PubChem BioAssay (NCI).
# The panel holds about 83,000 compounds, 20% with a hit somewhere; the sample as a whole holds those more often.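 48-hour exposure, single concentration, 96-well plates; percent growth endpoint where 0 means no net growth. Active: below 10.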 Activity calls are given as the source filed them.
# System: HL-60(TB) leukemia
# Test: NCI-60 one-dose screen, 48 h (100 = growth as untreated, 0 = no growth, -100 = all killed)
# Conditions: 10 µM unless noted
row,SMILES,growth
1,Cc1ccc2c(c1)Nc1ccc(C)cc1C2(C)C,81% (inactive)
2,COc1cc2c(c(OC)c1OC)CCC(c1cccc(NC(=O)c3cccc(Br)c3)c1)O2 (centres undefined),97% (inactive)
3,C=C(Cl)C(=NC(C)(C)C)Nc1ccccc1C,43.3% (inactive)
4,Cc1ccc(NC(=S)N/C=C(\c2ccccc2)S(=O)Cc2ccccc2)c(C)c1 (centres undefined),96.8% (inactive)
5,COc1ccc2c3c([nH]c2c1)C(=O)c1nc(C)ccc1C3=O,59% (inactive)
6,COc1cc2c(c(OC)c1OC)-c1ccc(NNC(N)=S)c(=O)cc1[C@@H](NC(C)=O)CC2,-13.9% (active)
7,COC(=O)C(Cc1cn(C(C)=O)c2ccccc12)P(=O)(OC)OC (centres undefined),97.5% (inactive)
8,NS(=O)(=O)c1ccc(C(=O)N=Nc2c(O)[nH]c3ccc(Cl)cc23)cc1,102% (inactive)
9,N#Cc1ccc(O)c(C2=NCC(c3ccc(-c4ccccc4)cc3)O2)c1 (centres undefined),-17.3% (active)
10,NC(=S)N/N=C\c1nccc2c(C(F)(F)F)cccc12,-24.8% (active)
11,O=C(NO)c1ccc(Cn2c(=O)n(-c3ccccc3F)c(=O)c3ccccc32)cc1,-1.46% (active)
12,CN1CCN(C2=C(Cl)C(=O)c3ccccc3C2=O)CC1,24.8% (inactive)
13,O=c1[nH]c(-c2ccccc2)nc(CN2CCCCC2)c1O,84.4% (inactive)
14,CCCCC1COc2cccc3c2N1C=C/C3=C\C(=O)n1ccc2ccccc21 (centres undefined),58% (inactive)
15,C=CC(=O)Nc1cccc(Nc2nc(Nc3ccc(OCCOC(F)F)cc3)ncc2F)c1,19.8% (inactive)
16,CCCCC(O)Cn1ncc(C(=O)OCC)c1NC(=O)NCc1ccccc1C(F)(F)F (centres undefined),76.3% (inactive)
17,Cc1ccc(C(C)C)cc1NC(=O)Nc1ccc([N+](=O)[O-])cc1,-8.6% (active)
18,COc1cc2c(cc1OC)C(=O)/C(=C/c1cc(C)c(O)c(C)c1)S2,-3.56% (active)
19,COC(=O)c1ccc(NC(=O)Nc2ccc(C(=O)OC)cc2)cc1,92.8% (inactive)
20,CC(=O)c1cccc(O)c1,100% (inactive)

row,SMILES,growth
1,O=c1c2c3c(sc2n2c(-c4cc(-c5ccccc5)nn4-c4ccccc4)nnc2n1Cc1ccccc1)CCCC3,50.7% (inactive)
2,Cn1cc(-c2nnc(-c3ccccc3)s2)c2cc(Br)cnc21,103% (inactive)
3,CN1CCN=C1c1ccc(NC(=O)c2ccc(C(=O)Nc3ccc(C4=NCCN4C)cc3)cc2)cc1,91.2% (inactive)
4,COc1ccc(C[C@H](N)C(=O)N[C@@H]2[C@@H](CO)OC(n3cnc4c(N(C)C)ncnc43)[C@@H]2O)cc1 (some centres undefined),-29.9% (active)
5,COc1cc(NC(=O)CCSc2nc3ccc(Cl)cc3c(=O)n2Cc2ccccc2)cc(OC)c1OC,99.6% (inactive)
6,CS(=O)(=O)N1CCN(Cc2cc3nc(-c4cccc5[nH]ncc45)nc(N4CCOCC4)c3s2)CC1,23.6% (inactive)
7,O=C1C2C(c3cccs3)C=C(c3ccc(Cl)cc3)N2C(=S)N1c1ccccc1 (centres undefined),99.8% (inactive)
8,CCN1CCN(Cc2ccc(-c3cc4c(N[C@H](C)c5ccccc5)ncnc4[nH]3)cc2)CC1,14.5% (inactive)
9,CCCOc1cc2ccccc2cc1C(=O)Nc1nc(N)c2c(ccc3nccc32)[nH]1,-56.3% (active)
10,O=C1/C(=C/c2ccccc2Br)COc2ccc(O)cc21,17.1% (inactive)
11,Cc1ccc(S(=O)(=O)n2cc(C(=O)C(=O)Nc3ccncc3)c3ccccc32)cc1,16.1% (inactive)
12,Nc1nc(Nc2cccnc2)sc1C(=O)c1ccccc1F,-35.6% (active)
13,C[C@@]1(CCC#N)[C@H]2CC[C@@H]3[C@H]4[C@H](C(=O)/C=C/c5cccnc5)CC[C@]4(C#N)CC[C@@]3(C)[C@]2(C)CC[C@H]1C(=O)/C=C/c1cccnc1,46% (inactive)
14,CCN(CC)CCNc1ccc(C)c2sc3cc(C)ccc3c(=O)c12,64.1% (inactive)
15,N/C(=N/N=C/c1ccccc1)N/N=C\c1ccccc1,44.2% (inactive)
16,Cn1cnc([N+](=O)[O-])c1/C=C1\Oc2ccc(Br)cc2C1=O,75.5% (inactive)
17,COc1ccc2c(c1)O/C(=C\c1cccc(OCC(=O)Nc3nc(C)c(C)s3)c1)C2=O,-77.3% (active)
18,CC1(/C=C/c2ccc(-c3ccccc3)cc2)CCn2cnc3ncnc(c32)N1O (centres undefined),2.02% (active)
19,CCOC(=O)c1ccccc1OC(=O)NNc1ccccc1,-7.77% (active)
